# PubChem BioAssay (NCATS)
# Results filed as inconclusive are left out. Entries that show only a call come without a potency. A number with no mark means an inactive call. Calls of active or inactive are those of the source. Calls come from the whole dose curve; as a rule, active = well fitted curve in the direction sought with a large enough effect; inconclusive = small, poorly fitted or top-dose-only effect, or another doubt; inactive = no such curve, though single readings can be large; an effect the other way counts as inactive or inconclusive.
# Target: Rap guanine nucleotide exchange factor 4 (Homo sapiens) (UniProt Q8WZA2)
# Experiment: Confirmatory qHTS for agonist of cAMP-regulated guanine nucleotide exchange factor 4 (EPAC2) (AID 1645884);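 note: nucleotide exchange releases bodipy-GDP from Rap1 and this lowers its fluorescence; nearly all actives have a fitted effect of over 65% in size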; note: potency is the fitted concentration of half-maximal effect
# Details: EPAC2 GEF activity, Rap1B-BODIPY-GDP fluorescence; series mostly up to 154 µM
# Chain of Rap guanine nucleotide exchange factor 4 (Homo sapiens) (Q8WZA2 whole entry, looked up): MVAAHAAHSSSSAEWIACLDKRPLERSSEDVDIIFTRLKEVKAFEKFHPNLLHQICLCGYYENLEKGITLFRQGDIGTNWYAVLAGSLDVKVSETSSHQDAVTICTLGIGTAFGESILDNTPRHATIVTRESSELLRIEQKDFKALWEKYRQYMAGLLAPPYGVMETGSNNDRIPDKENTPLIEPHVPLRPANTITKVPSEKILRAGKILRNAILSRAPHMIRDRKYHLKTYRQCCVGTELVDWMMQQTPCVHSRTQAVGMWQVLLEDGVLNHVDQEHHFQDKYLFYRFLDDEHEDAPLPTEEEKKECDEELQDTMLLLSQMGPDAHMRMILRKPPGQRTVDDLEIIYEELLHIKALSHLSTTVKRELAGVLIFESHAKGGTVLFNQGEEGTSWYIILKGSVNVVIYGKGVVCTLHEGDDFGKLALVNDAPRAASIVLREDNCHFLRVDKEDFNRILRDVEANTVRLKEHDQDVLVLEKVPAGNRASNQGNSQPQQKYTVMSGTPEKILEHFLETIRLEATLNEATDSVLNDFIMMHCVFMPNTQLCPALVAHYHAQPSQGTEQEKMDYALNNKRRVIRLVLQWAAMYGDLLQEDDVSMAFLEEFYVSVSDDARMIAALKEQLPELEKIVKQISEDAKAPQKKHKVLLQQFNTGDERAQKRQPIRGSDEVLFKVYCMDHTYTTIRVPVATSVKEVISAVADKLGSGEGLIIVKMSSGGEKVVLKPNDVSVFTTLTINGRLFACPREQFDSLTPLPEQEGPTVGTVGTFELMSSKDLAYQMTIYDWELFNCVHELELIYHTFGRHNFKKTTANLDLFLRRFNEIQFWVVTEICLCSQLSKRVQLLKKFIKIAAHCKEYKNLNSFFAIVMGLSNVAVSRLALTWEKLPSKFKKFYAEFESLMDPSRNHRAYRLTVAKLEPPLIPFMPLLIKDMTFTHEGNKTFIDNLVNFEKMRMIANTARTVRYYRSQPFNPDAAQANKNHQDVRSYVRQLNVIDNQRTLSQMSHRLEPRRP
Compound,Potency,activation
CC1(Cc2cc(Cl)ccc2C(F)(F)F)C(=O)Nc2c(Cl)cccc21 (configuration not stated),inactive,–
CC(/C=C1\SC(=S)N(c2ccc(C(=O)O)cc2)C1=O)=C\c1ccccc1,–,"7.79% [at 17.1 µM, percent relative to cAMP agonist control]"
Cc1ccc(N2C(=O)c3ccccc3C2Nc2ccccc2F)nc1 (configuration not stated),–,"11.4% [at 17.1 µM, percent relative to cAMP agonist control]"
O=c1oc2c3c(ccc2c2ccccc12)OCN(Cc1cccc(Cl)c1)C3,inactive,–
O=C(O)CC/C(=C\c1cccc(NC(=O)c2ccccc2Cl)c1)c1nc2ccccc2s1,inactive,–
O=C(O)CC/C(=C\c1ccc(N2CCCC2)c([N+](=O)[O-])c1)c1nc2ccccc2s1,inactive,–
Cc1c(CCC(=O)O)c(=O)oc2cc(OCc3ccccc3Br)ccc12,inactive,–
COc1cc(/C=C2\CCn3c2nc2cc(C(=O)O)ccc2c3=O)ccc1OC(F)F,inactive,–
CCOC(=O)c1ccc(/C=C2/C=C(c3ccccc3)N(c3ccc(Cl)c(C(=O)O)c3)C2=O)cc1,100 µM (active),–

# Target: Rap guanine nucleotide exchange factor 4 (Homo sapiens) (UniProt Q8WZA2)
# Experiment: Confirmatory qHTS for antagonist of cAMP-regulated guanine nucleotide exchange factor 4 (EPAC2) (AID 1645885); note: nearly all actives have a fitted effect of over 25% in size; note: potency is the fitted concentration of half-maximal effect
# Details: EPAC2 Rap1B-BODIPY-GDP exchange fluorescence, biochemical; series mostly up to 12.7 µM
row,Compound,Potency
1,COc1cc2ccccc2cc1C(=O)NC(=S)Nc1cccc(C(=O)O)c1,inactive
2,NC(N)=N/N=C/c1ccc(OCc2ccc(Cl)cc2Cl)cc1,inactive
3,COc1ccc(CN(Cc2ccco2)C(=O)c2ccccc2F)cc1,inactive
4,CCOC(=O)c1cc(-c2ccc(/C=C3/C(=O)N(c4ccc(C(=O)O)cc4)N=C3C)o2)ccc1Cl,inactive
5,O=C(N/N=C/c1ccc(O)c(O)c1)C1c2ccccc2Oc2ccccc21,inactive
6,O=C1N(Cc2ccccc2Cl)c2ccccc2C1(O)c1c[nH]c2ccccc12 (configuration not stated),inactive
7,COc1ccc(CCn2c(O)cc3nn(-c4nc5ccccc5s4)c(=O)c-3c2C)cc1,inactive
8,CCOc1ccc(/C=C2\SC(=S)N(NS(=O)(=O)c3ccccc3)C2=O)cc1OC,37.9 µM (active)
9,Cn1c(SCC(=O)Nc2cccc(C(=O)O)c2)nnc1-c1cc2cc(Br)ccc2o1,inactive
10,Oc1ccccc1N=Cc1c(O)ccc2ccccc12,inactive
11,Cc1cc(Br)cn2c(Cc3ccsc3)c(-c3ccco3)nc12,inactive
12,CCc1ccc(N=C2NC(=O)/C(=C/c3ccc(OCC(=O)O)c(OC)c3)S2)cc1,inactive
13,CC1(C)CC2CC(C)(CN2C(=O)c2cc(-c3ccccc3O)on2)C1 (configuration not stated),inactive
14,Oc1ccc(NCc2cccc(OCc3ccc(F)cc3)c2)cc1,inactive
15,O=C(O)c1ccc(Nc2nc(-c3cc4ccccc4oc3=O)cs2)cc1O,inactive
16,CCc1ccc(N=C2NC(=O)/C(=C/c3ccc(OCC(=O)O)cc3)S2)cc1,inactive
17,O=[N+]([O-])c1ccc(NS(=O)(=O)c2ccccc2)c(Cl)c1,inactive
18,CCOc1cc(/C=C2\SC(=Nc3ccc(CC)cc3)NC2=O)ccc1OCC(=O)O,inactive

row,Compound,Potency
1,COc1ccc(C(=O)NCCn2cc(SCC(=O)NCCc3ccc(OC)c(OC)c3)c3ccccc32)cc1,inactive
2,Cc1nc2c3cc(F)ccc3n(Cc3ccccc3F)c2s1,inactive
3,COc1ccc(C(=O)c2ccc(Br)cc2)c(OC)c1OC,6.01 µM (active)
4,CNc1ccc(/C=C(\CCC(=O)O)c2nc3ccccc3s2)cc1[N+](=O)[O-],inactive
5,Cc1ccc(NS(=O)(=O)c2cccc3cccnc23)c(Cl)c1,inactive
6,COc1cc(/C=C2\SC(=Nc3ccccc3)N(CCc3c[nH]c4ccccc34)C2=O)ccc1OC(C)C(=O)O (configuration not stated),inactive
7,CC(=O)N1CCc2nc3sc(C(=O)c4ccc(F)cc4)c(N)c3c(C(F)(F)F)c2C1,inactive
8,COc1cc2cc(Oc3ccc4ccc(=O)oc4c3)c(=O)oc2cc1O,inactive
9,CCOC(=O)c1c(CSc2ccccc2)n(C)c2cc(Br)c(OCC(O)CNC(CO)(CO)CO)cc12 (configuration not stated),26.9 µM (active)
10,Cc1cc2nc3c(=O)n(Cc4ccccc4)c(=O)[nH]c3nc2cc1N,inactive
11,CC1(Cc2cc(Cl)ccc2C(F)(F)F)C(=O)Nc2c(Cl)cccc21 (configuration not stated),30.1 µM (active)
12,CC(/C=C1\SC(=S)N(c2ccc(C(=O)O)cc2)C1=O)=C\c1ccccc1,inactive
13,Cc1ccc(N2C(=O)c3ccccc3C2Nc2ccccc2F)nc1 (configuration not stated),inactive
14,O=c1oc2c3c(ccc2c2ccccc12)OCN(Cc1cccc(Cl)c1)C3,inactive
15,O=C(O)CC/C(=C\c1cccc(NC(=O)c2ccccc2Cl)c1)c1nc2ccccc2s1,inactive
16,O=C(O)CC/C(=C\c1ccc(N2CCCC2)c([N+](=O)[O-])c1)c1nc2ccccc2s1,inactive
17,Cc1c(CCC(=O)O)c(=O)oc2cc(OCc3ccccc3Br)ccc12,84.9 µM (active)
18,COc1cc(/C=C2\CCn3c2nc2cc(C(=O)O)ccc2c3=O)ccc1OC(F)F,inactive

# Target: Rap guanine nucleotide exchange factor 3 (Homo sapiens) (UniProt O95398)
# Experiment: Counterscreen qHTS for antagonist of cAMP-regulated guanine nucleotide exchange factor 3 (EPAC1) (AID 1645888);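 note: fluorescence loss as bound BODIPY-GDP is released from Rap1B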
# Details: Rap1B-BODIPY-GDP nucleotide exchange, fluorescence; series mostly up to 154 µM
# Method in brief: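 Rap1B–BODIPY-GDP (250 nM) with 50 uM GDP; compounds pin-transferred to 9.74 nM–152 uM final (activator) or from 7.32 nM upwards (inhibitor). Fluorescence Ex/Em 480/540 nm read at 5 and 30 min, then after adding cAMP or buffer, at room temperature.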
# Chain of Rap guanine nucleotide exchange factor 3 (Homo sapiens) (O95398 whole entry, looked up): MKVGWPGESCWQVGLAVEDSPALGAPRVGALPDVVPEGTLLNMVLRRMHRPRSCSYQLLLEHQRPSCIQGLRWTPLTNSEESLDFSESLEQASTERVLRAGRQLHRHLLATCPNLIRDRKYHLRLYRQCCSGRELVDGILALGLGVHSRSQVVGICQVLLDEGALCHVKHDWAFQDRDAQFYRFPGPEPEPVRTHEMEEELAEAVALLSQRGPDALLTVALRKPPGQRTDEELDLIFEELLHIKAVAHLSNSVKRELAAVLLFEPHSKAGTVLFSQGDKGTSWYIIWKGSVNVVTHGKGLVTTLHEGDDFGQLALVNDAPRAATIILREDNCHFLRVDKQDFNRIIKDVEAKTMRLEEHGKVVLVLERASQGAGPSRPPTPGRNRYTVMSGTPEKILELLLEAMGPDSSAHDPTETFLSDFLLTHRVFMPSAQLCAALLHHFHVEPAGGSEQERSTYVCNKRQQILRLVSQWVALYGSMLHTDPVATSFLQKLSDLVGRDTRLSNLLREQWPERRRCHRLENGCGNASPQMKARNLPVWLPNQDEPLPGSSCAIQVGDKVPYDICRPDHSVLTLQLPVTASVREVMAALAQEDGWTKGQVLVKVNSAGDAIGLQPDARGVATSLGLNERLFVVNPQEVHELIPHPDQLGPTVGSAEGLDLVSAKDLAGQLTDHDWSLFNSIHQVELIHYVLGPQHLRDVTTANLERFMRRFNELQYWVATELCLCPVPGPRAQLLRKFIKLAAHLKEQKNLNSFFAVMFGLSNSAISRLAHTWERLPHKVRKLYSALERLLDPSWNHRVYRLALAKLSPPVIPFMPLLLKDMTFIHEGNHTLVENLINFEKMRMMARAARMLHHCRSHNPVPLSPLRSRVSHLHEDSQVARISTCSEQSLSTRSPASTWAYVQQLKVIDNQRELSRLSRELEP
Compound,"activity change, negative = inhibition",Potency
COc1cc2ccccc2cc1C(=O)NC(=S)Nc1cccc(C(=O)O)c1,-9.48% [at 30.8 µM],–
NC(N)=N/N=C/c1ccc(OCc2ccc(Cl)cc2Cl)cc1,10.5% [at 30.8 µM],–
COc1ccc(CN(Cc2ccco2)C(=O)c2ccccc2F)cc1,–,inactive
CCOC(=O)[C@H]1[C@H]2COc3ccc(C)cc3[C@@H]2N2C(=O)c3ccc(C)cc3NC(=O)[C@@]12C,–,inactive
CCOC(=O)c1cc(-c2ccc(/C=C3/C(=O)N(c4ccc(C(=O)O)cc4)N=C3C)o2)ccc1Cl,–,inactive
O=C(N/N=C/c1ccc(O)c(O)c1)C1c2ccccc2Oc2ccccc21,–,inactive
O=C1N(Cc2ccccc2Cl)c2ccccc2C1(O)c1c[nH]c2ccccc12 (configuration not stated),–,inactive
COc1ccc(CCn2c(O)cc3nn(-c4nc5ccccc5s4)c(=O)c-3c2C)cc1,–,inactive
CCOc1ccc(/C=C2\SC(=S)N(NS(=O)(=O)c3ccccc3)C2=O)cc1OC,–,inactive
Cn1c(SCC(=O)Nc2cccc(C(=O)O)c2)nnc1-c1cc2cc(Br)ccc2o1,–,inactive
Oc1ccccc1N=Cc1c(O)ccc2ccccc12,-12% [at 30.8 µM],–
Cc1cc(Br)cn2c(Cc3ccsc3)c(-c3ccco3)nc12,4.94% [at 30.8 µM],–
CCc1ccc(N=C2NC(=O)/C(=C/c3ccc(OCC(=O)O)c(OC)c3)S2)cc1,–,inactive
CC1(C)CC2CC(C)(CN2C(=O)c2cc(-c3ccccc3O)on2)C1 (configuration not stated),5.82% [at 30.8 µM],–
Oc1ccc(NCc2cccc(OCc3ccc(F)cc3)c2)cc1,-11.4% [at 30.8 µM],–
O=C(O)c1ccc(Nc2nc(-c3cc4ccccc4oc3=O)cs2)cc1O,–,inactive
CCc1ccc(N=C2NC(=O)/C(=C/c3ccc(OCC(=O)O)cc3)S2)cc1,-19.4% [at 30.8 µM],–
O=[N+]([O-])c1ccc(NS(=O)(=O)c2ccccc2)c(Cl)c1,–,inactive
CCOc1cc(/C=C2\SC(=Nc3ccc(CC)cc3)NC2=O)ccc1OCC(=O)O,–,inactive

Compound,"activity change, negative = inhibition",Potency
COc1ccc(C(=O)NCCn2cc(SCC(=O)NCCc3ccc(OC)c(OC)c3)c3ccccc32)cc1,–,inactive
Cc1nc2c3cc(F)ccc3n(Cc3ccccc3F)c2s1,-7.48% [at 30.8 µM],–
COc1ccc(C(=O)c2ccc(Br)cc2)c(OC)c1OC,–,inactive
CNc1ccc(/C=C(\CCC(=O)O)c2nc3ccccc3s2)cc1[N+](=O)[O-],-16.8% [at 30.8 µM],–
Cc1ccc(NS(=O)(=O)c2cccc3cccnc23)c(Cl)c1,–,inactive
CN(C)c1ccc(/C=C(/C(=O)c2ccc(Cl)cc2Cl)n2cncn2)cc1,–,inactive
CCOc1ccccc1CN(CCc1ccc2c(c1)OCO2)Cc1ccccn1,2.25% [at 30.8 µM],–
CC(=O)N1CCc2nc3sc(C(=O)c4ccc(F)cc4)c(N)c3c(C(F)(F)F)c2C1,–,inactive
COc1cc2cc(Oc3ccc4ccc(=O)oc4c3)c(=O)oc2cc1O,-3.83% [at 30.8 µM],–
CCOC(=O)c1c(CSc2ccccc2)n(C)c2cc(Br)c(OCC(O)CNC(CO)(CO)CO)cc12 (configuration not stated),–,inactive
Cc1cc2nc3c(=O)n(Cc4ccccc4)c(=O)[nH]c3nc2cc1N,0.816% [at 30.8 µM],–
Cc1ccc(N2C(=O)c3ccccc3C2Nc2ccccc2F)nc1 (configuration not stated),13.9% [at 30.8 µM],–
O=c1oc2c3c(ccc2c2ccccc12)OCN(Cc1cccc(Cl)c1)C3,–,inactive
O=C(O)CC/C(=C\c1cccc(NC(=O)c2ccccc2Cl)c1)c1nc2ccccc2s1,–,inactive
O=C(O)CC/C(=C\c1ccc(N2CCCC2)c([N+](=O)[O-])c1)c1nc2ccccc2s1,–,inactive
Cc1c(CCC(=O)O)c(=O)oc2cc(OCc3ccccc3Br)ccc12,–,inactive
COc1cc(/C=C2\CCn3c2nc2cc(C(=O)O)ccc2c3=O)ccc1OC(F)F,–,inactive
CCOC(=O)c1ccc(/C=C2/C=C(c3ccccc3)N(c3ccc(Cl)c(C(=O)O)c3)C2=O)cc1,–,inactive
